Compound activity (PubChem BioAssay)
Hits are enriched below; roughly 8.1% of the tested compounds scored in any of these assays.
ELG1 DNA repair: ELG1-dependent DNA repair inhibition | HEK293T ELG1-luciferase reporter, luminescence, 16 h; DNA damage induced by 5-fluorouridine | Potency, µM (top dose mostly 46.1 µM), inactives show at the highest dose activity change, negative = inhibition, hits mostly inhibitors | 330,000 tested, 2.3% active; further: on the % scale 0 is the no-effect control and ±100 the full control effect; nearly all actives have a fitted effect of over 55% in size
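In this reporter screen, reduction of luminescence relative to DMSO vehicle indicated activity. Compounds and 5-fluorouridine were added together to 2,000 cells per well, incubated for 16 hr at 37 °C, then developed with ONE-Glo.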
KB-V1 MDR tox: KB-V1 MDR subline cytotoxicity. KB-V1 MDR cells viability, CellTiter-Glo, 72 h. Potency, µM (doses to about 46.1 µM), most hits filed as cytotoxic. 400,000 tested, 3.4% active. AID 1347076; further: on the % scale 0 is the no-effect control and ±100 the full control effect; nearly all actives have a fitted effect of over 60% in size
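Cytotoxicity toward P-gp-expressing KB-V1 cells was determined as loss of CellTiter-Glo luminescence after 72 h at 37 degrees C. Compounds were tested in quantitative HTS format across a concentration range, with curves fitted to normalized data.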
KB-3-1 tox: kills parental KB-3-1 adenocarcinoma cells | KB-3-1 viability, CellTiter-Glo ATP luminescence, 72 h | 400,000 tested, 1.4% active | Potency, µM (series often up to 46.1 µM), usual class: cytotoxic; further: on the % scale 0 is the no-effect control and ±100 the full control effect; nearly all actives have a fitted effect of over 60% in size
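Screening of KB-3-1 cells (DMEM, 10% FBS, phenol-red free) ran from lowest to highest compound concentration; after 72 h at 37 °C viability was read luminescently and curves fitted.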
MCF10A rerep: DNA re-replication induction in MCF 10a cells; MCF 10A DNA re-replication, Hoechst nuclear intensity, 48 h; Potency, µM (series often up to 46.1 µM), for the others: top-dose activity, positive = re-replication, actives largely listed as activators; 350,000 tested, 2.9% active; AID 624296; further: % of control where 0% means no effect; nearly all actives have a fitted effect of over 50% in size
SW480 rerep: inducers of DNA re-replication in SW480 colon cancer cells; SW480 DNA re-replication, Hoechst DNA content imaging, 48 h; Potency, µM (highest dose often 46.1 µM), without a hit: top-dose re-replication activation, usual class: activators; 340,000 tested, 1.8% active; further: % of control where 0% means no effect; nearly all actives have a fitted effect of over 55% in size
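Image-based read-out: total Hoechst fluorescence of nuclei (405 nm excitation, 500-530 nm emission), with hits raising the fraction of high-intensity nuclei. SW480 colon cells incubated 48 hr with compounds at 37 C.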
Numbers without * were called inactive; i = inactive; ? = inconclusive; / = not tested or not shown; [ ] = another dose, or the depositor's remark. The call rests on the fitted dose curve; in most records, active means well fitted curve in the direction sought with a large enough effect; inconclusive means small, poorly fitted or top-dose-only effect, or another doubt; inactive means no such curve, though single readings can be large; an effect the other way counts as inactive or inconclusive. Potency means the concentration at half of the fitted maximal effect.

SMILES | ELG1 DNA repair | KB-V1 MDR tox | KB-3-1 tox | MCF10A rerep | SW480 rerep
NNc1cc2c(nn1)CCN(C(=O)c1ccccc1)C2 | / | i | 18.4µM* | / | /
CCc1ccc(NC(=O)c2cc(S(=O)(=O)N3CCCCCC3)ccc2F)cc1 | / | i | i | / | /
O=C(CNCc1ccccc1)Nc1ccc(Cl)cc1 | 25.4% | ? | 10.3µM* | 18.4µM* | ?
O=C(c1c(F)cccc1F)N1CCCC(c2nc(-c3cccs3)no2)C1 (configuration not stated) | ? | i | i | 21.1% | -4.2%
COc1ccc(-n2nnnc2SCC(=O)NCCc2ccc(OC)c(OC)c2)cc1 | -16.7% | 8.2µM* | i | -7.0% | 13.2%
COc1ccc(CCNC(=O)c2ccc3c(c2)N(Cc2ccc(F)cc2)CCS3)cc1OC | 25.9µM* | i | i | ? | -8.7%
CCOC(=O)n1c(=O)n(Cc2ccccc2)c2ccccc21 | 14.1% | ? | i | 3.6% | -2.9%
CCOc1cc(-c2nc3c(c(CC)nn3-c3ccccc3)c3cc(OC)c(OC)cc23)ccc1O | / | i | i | / | /
CC1CCC(C(C)C)C(OCC(O)CNC(C)c2ccccc2)C1 (configuration not stated) | -16.6% | 20.6µM* | ? | 16.4µM* | 8.0%
CC(C)CCCN1C(N(C)C)=NC[C@@H]1Cc1ccccc1 | -7.9% | i | i | 4.3% | -5.0%
Cc1cc(C)c2oc(-c3ccc(C)c(NC(=S)NC(=O)c4cccs4)c3)nc2c1 | 14.6% | i | i | 9.2µM* | -2.8%
COc1cc(CN2CC(=O)N(c3ccc(C)c(C)c3)C2=S)cc(OC)c1OC | ? | 16.4µM* | ? | 23.8% | ?
O=C1NC(=O)C(c2ccccc2)N1 (configuration not stated) | / | ? | i | -1.6% | -2.6%
COc1ccc(/C=C2\Sc3ccc(C(=O)N4CCc5ccccc5C4)cc3N(C)C2=O)cc1 | -2.3% | / | / | / | /
CCOC(=O)c1c(NC(=S)NCCc2ccccc2)sc2c1CC(C(C)C)OC2 (configuration not stated) | ? | 20.6µM* | i | 12.7% | -41.1%
Cc1cccc(NC(=O)COc2cccc3c2CCN(Cc2ccccc2)C3=O)c1C | ? | 9.2µM* | i | -3.8% | 0.2%
CCN1CCN(c2ccc(NC(=O)c3ccc([N+](=O)[O-])o3)cc2Cl)CC1 | ? | ? | i | 1.3µM* | 1.4%
COc1ccc(-c2cc(NC(C)=O)c3ncc(-c4cccc(C(C)=O)c4)n3c2)cc1OC | / | i | i | / | /
O=C(Nc1cccc(/C=C/c2nc3ccccc3c(=O)[nH]2)c1)c1ccccc1Cl | ? | i | ? | ? | ?
CCc1c(C)c2cc(Cl)c(O)c(CN3CCCC3)c2oc1=O | 6.3% | i | i | ? | 20.6µM*
CCc1cccc(OCC(=O)Nc2ccc(S(=O)(=O)Nc3ncccn3)cc2)c1 | / | i | i | / | /
CCn1c(CCNC(=O)c2ccc(OC)cc2)nnc1SCc1ccc(Cl)c(Cl)c1 | ? | 4.61µM* | ? | 22.9% | -134.3%
CN1/C(=N\O)c2cccc3cccc1c23 | ? | ? | ? | 18.4µM* | 19.3%
COc1ccc(OC)c(NC(=O)COCc2cc(-c3ccc(F)cc3)on2)c1 | / | i | i | / | /
COc1ccc(OCc2cc(C(=O)NC3Cc4ccccc4C3)no2)c(Cl)c1 | -5.5% | ? | 4.61µM* | ? | ?
SMILES | ELG1 DNA repair | KB-V1 MDR tox | KB-3-1 tox | MCF10A rerep | SW480 rerep
COCCN(CCOC)c1nc(-c2ccc(C)cc2)nc2ccccc12 | ? | ? | i | ? | 6.9%
O=C(CSc1nc2c([nH]c3ccccc32)c(=O)n1-c1ccc(Cl)cc1)NC1CCCCC1 | / | ? | i | / | /
COC(=O)c1ccc(CNCC(=O)Nc2ccc(C(=O)OC)cc2)cc1 | 16.2% | i | i | 16.4µM* | 2.4%
Oc1ccccc1C=NCCN1CCN(CCN=Cc2ccccc2O)C1c1ccccc1O (configuration not stated) | / | i | i | 0.2% | ?
COc1cc(OC)c(NC(=O)C2=C(C)C(=O)OC23CCN(C(C)=O)CC3)cc1Cl | / | i | i | / | /
Cc1ccc(C2C=C(c3ccccc3OC(F)F)Nc3ncnn32)cc1 (configuration not stated) | -10.1% | 20.6µM* | ? | 13.5% | -205.5%
CCOC(=O)c1c(N)n(-c2ccccc2CC)c2nc3ccccc3nc12 | / | ? | i | / | /
Cc1ccc(NC(=O)CSc2ccccc2NC(=O)c2ccccc2Cl)cc1Cl | 23.1µM* | 3.66µM* | ? | 14.1% | 1.5%
Cc1cccc(N2CCN(C(=O)C3CCN(S(=O)(=O)N4CCOCC4)CC3)CC2)c1C | 18.3µM* | ? | i | 12.5% | -26.1%
Cc1cccc(N(C)C(=O)CN(C)S(=O)(=O)c2ccc3[nH]c4c(c3c2)CCCC4)c1 | / | i | i | / | /
COc1ccc(S(=O)(=O)N2CCN(c3nc(-c4cccs4)nc4ccccc34)CC2)cc1OC | / | i | ? | / | /
COc1cc(OC)c(OC)cc1/C=C/c1ccc2ccccc2[n+]1C | / | i | 13µM* | / | /
COCCNC(=O)C1(C)CCCN(Cc2ccc(Cl)c(Cl)c2)C1 (configuration not stated) | / | i | i | / | /
Cc1ccc(S(=O)(=O)Oc2ccccc2-c2ccccc2)cc1 | / | ? | ? | 11.6µM* | 11.6µM*
O=C(Oc1cccccc1=O)c1ccccc1 | 5.9% | ? | i | ? | 18.4µM*
N#Cc1ccc(NS(=O)(=O)c2ccc3c(c2)CCC(=O)N3)cc1 | / | ? | i | / | /
Cc1cccc(C(=O)Nc2ccc(NC(=O)c3cccc(C)c3)cc2)c1 | / | i | ? | / | /
Cc1nn(Cc2ccccc2)c(Cl)c1/C=N/NC(=O)CNc1cccc(C(F)(F)F)c1 | ? | 9.2µM* | i | ? | -3.0%
CCc1nn(CC(=O)N2CCCCCC2)c(=O)c2cc3ccccc3n12 | 6.5% | i | i | 3.9% | 0.7%
O=C(CSc1ccc(-c2ccncc2)nn1)N1CCN(c2ccccc2)CC1 | -21.4% | 14.6µM* | i | -2.1% | 1.0%
COc1cc2c(cc1OC)CN(c1nc(CN3CCCC3)nc3sc(C)c(C)c13)CC2 | ? | i | i | 10.7% | 24.3%
CCN1CCCC1CNCC(O)COc1ccc(C(C)(C)C)cc1C (configuration not stated) | -2.8% | i | i | 9.2µM* | ?
